Shown are actives, neighbours in structure and some others; about 2.6% of the full set was active somewhere.
Platelet DG rel: inhibitors of platelet dense granule secretion, primary screen, cell-based, MLPCN, human platelets | human platelet-rich plasma, SFLLRN dense granule ATP release, luminescence | inhibition, %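 (compounds screened at 7.5 µM in platelet-rich plasma)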 | hit rate 0.22% among 300,000 | AID 1663, 2009;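 active = mean replicate score, as percent of positive control, at or above 50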
ABHD5 PLIN5 PPI: ABHD5-PLIN5 interaction inhibitors, primary screen, cell lysate, split luciferase complementation, luminescence | Perilipin-5 (Homo sapiens) + 1-acylglycerol-3-phosphate O-acyltransferase ABHD5 (Homo … | Split G. princeps luciferase complementation, 4 h | inhibition, % at 4 µM | hit rate 0.78% among 360,000 | AID 602281, 2012;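 active = inhibition above the mean inhibition across every tested compound plus 3 SD, cut at about 22% in these data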;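 note: 0% = DMSO only wells and the 100% control is not disclosed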
Exocytosis inh: LAMP-1 surface exposure blockers, TALL-104 cells – cell-based, flow cytometry, MLPCN library, primary screen. AID 651702, 2012. hit rate 0.66% among 360,000. TALL-104 LAMP-1 surface exposure; cells stimulated with thapsigargin and PMA. inhibition, % at 10 µM;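 active = inhibition above about 55%, limit read from the data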
PfM18AAP inh-1: PfM18AAP inhibitors, malaria aminopeptidase, primary screen, biochemical, QFRET, recombinant enzyme; M18 aspartyl aminopeptidase (Plasmodium falciparum 3D7); H-Glu-NHMec fluorogenic cleavage; inhibition, % at 7.35 µM; hit rate 1.2% among 290,000; AID 1822, 2009;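 active = inhibition above the campaign mean inhibition over all tested compounds plus 3 SD, cut at about 28% in these data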;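 note: 0% = plate median of test compound wells and 100% = 2 mM ZnCl2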
Rce1 inh: yeast Rce1p protease inhibitors, primary screen, biochemical, fluorescence, cell-free homogeneous | yeast membranes, quenched prenylated peptide cleavage fluorescence | calls only | hit rate 0.27% among 290,000 | AID 2563, 2010;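 active = fall in fluorescence gain of 50% or more versus controls, with final raw signal at or below 3038400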;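 note: plate controls were neutral control wells for no effect and wells lacking membranes for full effect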
Target sequence (Q03530 whole entry, looked up): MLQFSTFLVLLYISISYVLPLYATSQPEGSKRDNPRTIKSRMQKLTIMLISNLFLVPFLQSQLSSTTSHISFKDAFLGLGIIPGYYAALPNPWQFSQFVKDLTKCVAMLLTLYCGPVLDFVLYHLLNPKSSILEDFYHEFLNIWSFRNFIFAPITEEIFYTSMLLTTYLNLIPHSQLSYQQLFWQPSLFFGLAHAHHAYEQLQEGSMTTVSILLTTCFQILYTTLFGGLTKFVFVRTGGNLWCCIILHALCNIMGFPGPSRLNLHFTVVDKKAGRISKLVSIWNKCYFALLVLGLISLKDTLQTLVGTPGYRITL
PfM18AAP inh-2: PfM18AAP inhibitors, malaria aminopeptidase, confirmation, biochemical, QFRET, recombinant enzyme, triplicate. shares compounds with PfM18AAP inh-1. inhibition, % at 7.35 µM. AID 2170, 2009. H-Glu-NHMec fluorogenic cleavage. hit rate 28% among 2,400;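 active = mean inhibition over replicate wells above the hit cutoff set for the earlier primary screen, cut at about 29% in these data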;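 note: 0% = median of test compound wells and 100% = 2 mM ZnCl2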
CTSL1 confirm: cathepsin L1 inhibitors, retest, confirmation, counter-screen for PFM18AAP inhibitor project, biochemical, QFRET, triplicate; purified cathepsin L1, Z-Leu-Arg-MCA fluorescence; AID 2178, 2009; 2,400 tested, under 10 active; shares compounds with PfM18AAP inh-1; inhibition, % at 5.96 µM;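 active = average inhibition across replicates above the hit cutoff set in the earlier primary screen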;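 note: 0% = median of test compound wells and 100% = Z-Phe-Ala-diazomethylketone 1 µM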
Numbers without * were called inactive.

Screening COc1ccc(/C=N/Nc2nonc2N)c(OC)c1 returned Platelet DG rel 4, ABHD5 PLIN5 PPI -1, Exocytosis inh 7, PfM18AAP inh-1 11 and Rce1 inh inactive.
Screening CCn1c(C)nc2cc(C(=O)NNC(=S)Nc3ccc(C)cc3)ccc21 returned Platelet DG rel 1, ABHD5 PLIN5 PPI -6, Exocytosis inh 0, PfM18AAP inh-1 40*, Rce1 inh inactive, PfM18AAP inh-2 -52 and CTSL1 confirm -1.
`COc1cc(OC)cc(C(=O)n2cnnc2N)c1` gave Platelet DG rel 3, ABHD5 PLIN5 PPI 4, Exocytosis inh 1, PfM18AAP inh-1 53*, Rce1 inh inactive, PfM18AAP inh-2 49* and CTSL1 confirm 0.
Screening S=c1[nH]c(-c2ccccc2)cn1/N=C/c1cccnc1 returned Platelet DG rel 1, ABHD5 PLIN5 PPI -7, Exocytosis inh -2, PfM18AAP inh-1 62*, Rce1 inh inactive, PfM18AAP inh-2 57* and CTSL1 confirm -4.
S=c1[nH]nc(Cn2nnc3ccccc32)n1-c1ccc(Cl)cc1 was read as Platelet DG rel 6, ABHD5 PLIN5 PPI 0, Exocytosis inh -4, PfM18AAP inh-1 39*, Rce1 inh inactive, PfM18AAP inh-2 4 and CTSL1 confirm 2.
Screening Cc1cccc2c(-c3ccccc3)cc(=O)[nH]c12 returned Platelet DG rel -6, ABHD5 PLIN5 PPI 3, Exocytosis inh 0, PfM18AAP inh-1 6 and Rce1 inh inactive.
Screening CC1(Oc2ccccc2-c2ccno2)CCN(Cc2csc3ccccc23)C1 (stereo not given) returned ABHD5 PLIN5 PPI 3 and Exocytosis inh 6.
Screening Cc1[nH]n(-c2ccccc2)c(=S)c1C=Nc1cccc([N+](=O)[O-])c1 returned Platelet DG rel 19, ABHD5 PLIN5 PPI -39, Exocytosis inh -4, PfM18AAP inh-1 50* and Rce1 inh inactive.
For CC12CCC(=O)C=C1CCC1C2C(O)CC2(C)C1CCC2(O)C(=O)CO (stereo not given) the results were Platelet DG rel 1, ABHD5 PLIN5 PPI 1, Exocytosis inh -1, PfM18AAP inh-1 1 and Rce1 inh inactive.
For COc1ccc(-n2c(Cn3nc(C(F)(F)F)cc3C)n[nH]c2=S)cc1 the results were Platelet DG rel -5, ABHD5 PLIN5 PPI -6, Exocytosis inh 0, PfM18AAP inh-1 32*, Rce1 inh inactive, PfM18AAP inh-2 -17 and CTSL1 confirm -3.
`Cc1cc(N(C)N)nc(NC(=O)NS(=O)(=O)c2ccccc2Cl)n1` gave Platelet DG rel 3, ABHD5 PLIN5 PPI 1, Exocytosis inh -4, PfM18AAP inh-1 57*, Rce1 inh inactive, PfM18AAP inh-2 50* and CTSL1 confirm 0.
For CCOc1ccc(C(=S)N2CCN(C)CC2)cc1 the results were Platelet DG rel -5, ABHD5 PLIN5 PPI -2, Exocytosis inh -4, PfM18AAP inh-1 48*, PfM18AAP inh-2 4 and CTSL1 confirm 0.
COc1ccc(-c2oc(NC(=O)CSc3ncn[nH]3)c(C#N)c2-c2ccc(OC)cc2)cc1 was read as Platelet DG rel -12, ABHD5 PLIN5 PPI -10, Exocytosis inh -2, PfM18AAP inh-1 73*, Rce1 inh inactive, PfM18AAP inh-2 25 and CTSL1 confirm -3.
`CC1CCC2(CC1)NC(=O)N(CC(=O)NC1(C#N)CCCCC1)C2=O` (stereo not given) gave Platelet DG rel 2, ABHD5 PLIN5 PPI -4, Exocytosis inh 0 and Rce1 inh inactive.
`Cc1ccc(O)c(C=Nc2cc(C)ccc2O)c1` gave Platelet DG rel 6, ABHD5 PLIN5 PPI -4, Exocytosis inh -1, PfM18AAP inh-1 32*, Rce1 inh inactive, PfM18AAP inh-2 37* and CTSL1 confirm -2.

Source: PubChem BioAssay (several laboratories)
